Bioassay records as filed in PubChem.
Only a selection was taken, and hits are over-represented in it overall.
mcGAS MS inh: inhibitors of mouse cGAS; Q8C6L5; recombinant mouse cGAS, cGAMP by RapidFire MS; inhibition, % at 12.5 µM; actives 0.18% (n = 130,000); AID 1259397;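 active = inhibition of cGAS enzyme activity at or above 60%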;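 also: enzyme stimulated by 45 bp dsDNA with ATP and GTP substrates; cGAMP share of summed cGAMP plus half ATP and half GTP signals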
Target sequence (Q8C6L5 whole entry, looked up): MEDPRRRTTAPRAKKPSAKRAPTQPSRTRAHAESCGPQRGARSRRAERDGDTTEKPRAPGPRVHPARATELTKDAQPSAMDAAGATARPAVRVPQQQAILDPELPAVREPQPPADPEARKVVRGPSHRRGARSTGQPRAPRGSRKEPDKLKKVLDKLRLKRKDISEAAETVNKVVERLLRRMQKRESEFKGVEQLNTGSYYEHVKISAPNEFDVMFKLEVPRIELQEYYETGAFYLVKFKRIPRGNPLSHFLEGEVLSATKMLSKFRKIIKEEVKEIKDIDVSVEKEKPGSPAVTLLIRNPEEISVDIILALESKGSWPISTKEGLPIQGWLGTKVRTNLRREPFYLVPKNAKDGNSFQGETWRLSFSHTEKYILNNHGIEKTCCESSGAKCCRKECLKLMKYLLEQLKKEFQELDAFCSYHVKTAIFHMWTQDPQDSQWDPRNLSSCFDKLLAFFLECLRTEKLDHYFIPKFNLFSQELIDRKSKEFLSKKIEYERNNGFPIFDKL
A number is an active result; 0 = inactive; ! = a repeat was not active.

SMILES | mcGAS MS inh
COc1ccc(OCC2CN(C(=O)CCCNC(=O)OCc3ccccc3)CCO2)cc1 (configuration not stated) | 0
Cc1ccc(C2=N/C(=C\C=C\c3ccccc3)C(=O)O2)cc1 | 0
C=CCn1c(SCC(=O)N2CCNC2=O)nc2scc(C3CC3)c2c1=O | 0
Cc1cc(Nc2ccc3c(n2)C(=O)N(CC(=O)N[C@H]2CCc4ccccc42)C3)n(C)n1 | 0
CCn1cc(-c2ccc(-n3cccn3)cc2)c(C)n1 | 0
O=C(Nc1nncs1)c1cnn(Cc2ccccc2Cl)c1 | 0
CC(=O)N1CCC(N2CCN(c3ccncc3F)CC2)CC1 | 62
O=C(c1cccs1)c1cccs1 | 0
Cc1ccc(C(=O)c2nc3c(n2O)CCCCC3)cc1 | 90
CC(=O)C1(C)N(O)C(C)(C)C(c2ccc(Cl)cc2)=[N+]1[O-] (configuration not stated) | 0
COc1cc(C=C2SC(=S)NC2=O)cc(OC)c1OC | 0
CC(=O)N1CCCc2ccc(S(=O)(=O)NCC3CC=CCC3)cc21 (configuration not stated) | 0
O=c1c2cc(F)ccc2ncn1CCN1CCC(O)CC1 | 0
O=S(=O)(O)CC(S)CS (configuration not stated) | 87
N#Cc1ccc(/C=C2\CS(=O)(=O)c3c(F)cccc3C2=O)cc1 | 63
Cc1cc(C(=O)N(Cc2ccco2)c2nc3ccccc3s2)nn1C | 0
O=C(Nc1nncs1)c1cn(-c2ccccc2Br)nn1 | 71
O=C(C1CCC1)N1CCCC(N2CCN(c3ccccc3F)CC2)C1 (configuration not stated) | 0
c1ccc2c(c1)OCC(c1nn3c(CN4CCCCCC4)nnc3s1)O2 (configuration not stated) | 70
Cc1cc(NN=Cc2ccccn2)nc2ccccc12 | 0
CN(CC(=O)Nc1ccc(N2CCOCC2)cc1)C(=O)COc1ccccc1C#N | 69
COc1cccc(-c2ccc3c(c2)N(Cc2ccc(F)cc2)C(=O)C(C)S3)c1 (configuration not stated) | 0
Cc1nc(C)c(CNC(=O)c2ccccc2N2CCOCC2)s1 | 0
O=C(O)c1cc(O)c2c(O)c3c(O[C@H]4O[C@H](CO)[C@@H](O)[C@H](O)[C@H]4O)cccc3c(-c3c4cc(C(=O)O)cc(O)c4c(O)c4c(O[C@H]5O[C@H](CO)[C@@H](O)[C@H](O)[C@H]5O)cccc34)c2c1 | 82!
COC(=O)C(C)(C)NCc1cccc(Cl)c1 | 0
SMILES | mcGAS MS inh
O=C1c2c(O)ccc(O)c2C(=O)c2c(NCCNCCO)ccc(NCCNCCO)c21 | 83!
CN(Cc1ccc2nsnc2c1)Cc1ncc[nH]1 | 0
C=CCn1c(=O)c2c(nc3n(-c4ccccc4O)c(C)cn23)n(C)c1=O | 0
CCCC1(CNC(=O)c2c(C)oc3ncn(C)c(=O)c23)CCC1 | 0
CC(=O)Nn1ccc2c(cnc3ncnn32)c1=O | 0
Cc1ccc(NS(=O)(=O)c2c(C)c(C)c(C)c(C)c2C)c(C)c1O | 0
O=C1NC(=S)SC1=Cc1cc(O)c(O)c(Cl)c1 | 97
CCc1nc(SCC(=O)N2CCc3[nH]nc(C4CCC4)c3C2)n[nH]1 | 0
CCCCc1nc(CN2CCCN(Cc3nccn3C)CC2)no1 | 0
O=C(Nc1ccc2c(c1)CCO2)c1cc(Cl)cc(Cl)c1 | 0
O=C(Nc1n[nH]c(=S)s1)c1ccco1 | 0
CCC1CCCCN1C(=O)NC1CCN(c2ccccc2)C1=O (configuration not stated) | 0
CC(C)Cn1ccnc1CNc1cccc(F)c1C#N | 0
CCCCCn1c(N2CCN(c3ccccc3)CC2)nc2c1c(=O)n(C)c(=O)n2C | 0
Cc1ccnc(NC(=O)C2CCN(Cn3c(=O)oc4ccccc43)CC2)c1 | 0
NC(=S)CC(=O)N1CCOCC1 | 0
O=C(NNC(=S)NCc1ccco1)C(=O)NNC(=S)NCc1ccco1 | 0
OC[C@H]1O[C@@H](Oc2ccc(O)cc2)[C@H](O)[C@@H](O)[C@@H]1O | 0
Cc1ccc(-c2nc(C=Nc3cccc(C)c3)c(O)o2)cc1 | 0
O=C1C(=Cc2ccc(-c3ccccc3)cc2)CS(=O)(=O)c2ccc(F)cc21 | 0
CC(C)(C)C(NCN1C(=O)CC2(CCCC2)C1=O)c1cccs1 (configuration not stated) | 0
CCOc1ccc(C(=O)c2nc3c(n2O)CCCCC3)cc1OCC | 0
O=c1c(Cl)c(NCCNc2ccc([N+](=O)[O-])cc2)cnn1C12CC3CC(CC(C3)C1)C2 | 0
CCOC(=O)c1cc(Cl)nc(Cl)c1C | 0
Cc1cc(C)c(-n2cnnc2)cc1N | 0
SMILES | mcGAS MS inh
CCN=c1scc(-c2ccc(OC)cc2OC)n1/N=C1\CC(C)CC(C)(C)C1 (configuration not stated) | 0
CC(C)(C)NC(=O)NC(=O)COC(=O)c1ccc([N+](=O)[O-])o1 | 0
CC1Oc2ccccc2N(Cc2ccccc2Cl)C1=O (configuration not stated) | 0
NS(=O)(=O)c1ccc(NC2CC(=O)N(Cc3ccc(Cl)cc3)C2=O)cc1 (configuration not stated) | 0
COCCNC(=O)c1cc(N2CCCN(C)CC2)ccn1 | 0
COC(=O)c1c(C)oc2c1cc(NS(=O)(=O)c1ccc(Cl)c([N+](=O)[O-])c1)c1ccccc12 | 0
C=CCSc1nnc(N)s1 | 0
O=C1C=CC2=C3c4cc(O)c(O)cc4CC3(O)COC2=C1O (configuration not stated) | 97
Cc1ccc(Cl)cc1N=Cc1nc(-c2ccc(Cl)cc2)oc1O | 0
CCC(c1ccc(F)cc1F)S(=O)CC(=O)N1CCC(C)CC1 (configuration not stated) | 0
O=C(Cn1ccc(=O)[nH]c1=O)NCCCN1c2ccccc2Sc2ccccc21 | 0
Cc1nnc2sc(-c3ccccc3NC(=S)NC(=O)c3cc4ccccc4o3)nn12 | 71
CC(C)n1nccc1NC(=O)COc1ccccc1C#N | 0
CC(C)c1ccc(NS(=O)(=O)Cc2ccccc2Cl)cc1 | 0
Cc1csc(CNC(=O)C(OC2CCCC2)c2ccccc2)n1 (configuration not stated) | 0
Cc1ccc(C)c(Cn2c(=O)c3c(nc4n(CCCO)c(C)c(C)n34)n(C)c2=O)c1 | 0
O=C(NC1CC1)c1cc(N2CCN(C/C=C/c3ccccc3)CC2)ccn1 | 0
COc1cccc(CC(C(=O)NC2C3CCCCC32)n2nnnc2C)c1 (configuration not stated) | 0
CSC1(CNC(=O)c2ccc(Oc3ccccc3)nc2)CCOCC1 | 0
Cc1ccccc1CN1C(=O)C(C)Sc2ccccc21 (configuration not stated) | 0
Nc1nnc(SCC(=O)c2ccc([N+](=O)[O-])cc2)s1 | 0
CC1(C)Nc2cc(Cl)ccc2CO1 | 0
CC(C)(C)OC(=O)Nc1ccsc1Br | 66!
O=C(O)CN1C(=O)C(=NN2C(=O)CSC2=S)c2ccccc21 | 92
CCN(CC)CCNC(=O)c1cc(N2CCCCCC2)ccn1 | 0
O=c1c(O[C@@H]2O[C@H](CO)[C@@H](O)[C@H](O)[C@H]2O)c(-c2ccc(O)c(O)c2)oc2cc(O)cc(O)c12 | 0
Cc1cccc(CCNC(=O)C2CCN(C(=O)N3CCCC3)CC2)c1 | 0
O=C(NCC1CCCO1)C1CCN(C2CCN(C(=O)C3=CCCCC3)CC2)CC1 (configuration not stated) | 0
